The structures appear in SMILES notation. The whole screen tested about 1,100 compounds, of which about 860 (78%) were called active. Roughly 19% stayed inconclusive and do not appear here. So high a share suggests a set chosen from earlier hits. The list shows a part of the results. Values without a mark were called inactive. Calls come from the whole dose curve; as a rule, active = well fitted activation curve with a large enough effect; inconclusive = small, poorly fitted or top-dose-only effect; inactive = flat fitted curve, though single readings scatter.
Potency is the fitted concentration of half-maximal effect.

A short description of the test: qHTS of Nrf2 Activators: Hit Validation in Primary Assay. For activation: 0% is about no effect. Note: nearly all actives have a fitted effect of over 70% in size. As to conditions: Nrf2/ARE reporter cell assay; Potency: activation; series mostly up to 46.1 µM; activation: at the top concentration. The procedure, abridged:
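Luminescence from Steady-Glo lysis reagent, read after 30 min, reported ARE-luciferase activity in AREc32_fluc stable cells. Compounds were tested at several concentrations, incubated 24 h at 37 °C with 5% CO2 following overnight seeding.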
Consider `O=C(Nc1ccc2c(c1)C(=O)NC2=O)c1cccc(C(F)(F)F)c1`, for which the Potency is 2.06 µM (active).

For `COC(=O)c1ccccc1NC(=O)COc1ccccc1[N+](=O)[O-]`, the Potency was 2.59 µM (active).

Turning to `CCOc1cc(C=O)cc(N=Nc2cccc([N+](=O)[O-])c2)c1O`, the Potency is 16.4 µM (active).

As to `O=c1nc2c(-c3ccccc3F)n[nH]n2c2ccccc12`, the Potency was 2.59 µM (active).

With `CCNc1nc(NCC)nc(N(C)/N=C/c2ccco2)n1`, the Potency is 2.59 µM (active).

On to `COC(=O)c1c(NC(=O)/C=C/C(=O)O)sc(C)c1-c1ccc(C(C)C)cc1`, for which the Potency is 10.3 µM (active).

Turning to `FC(F)(F)c1cc(-c2cccs2)nc2cc(-c3cccs3)nn12`, the Potency was 2.91 µM (active).

Take `Cc1cc(C)n(S(=O)(=O)/C=C/c2ccccc2)n1`: the Potency is 4.61 µM (active).

With `O=C(Nc1cccc(F)c1)c1ccco1`, the “activation” value was 21.9%.

For the compound `O=C1C(=C2CCc3ccccc32)Cc2ccccc21`, the Potency was 1.03 µM (active).

With `C1=C(c2ccc(-c3ccccc3)cc2)Nc2ncnn2C1c1ccco1` (stereo unspecified), the Potency was 6.51 µM (active).

As to `Fc1ccc2nc(Nc3nc4c(F)cc(F)cc4s3)sc2c1`, the Potency was 2.31 µM (active).

For the compound `N#Cc1ccccc1N/C=C/C(=O)c1ccc(Cl)cc1`, the Potency was 2.31 µM (active).

On to `C#CCSc1nnc(-c2sc3ccccc3c2Cl)o1`, for which the Potency is 2.59 µM (active).

In the case of `Fc1ccc2cc(-c3ccsc3)ncc2c1`, the Potency is 7.31 µM (active).

Regarding `COC(=O)c1sccc1NC(=O)c1ccccc1F`, the Potency was 18.4 µM (active).

`Clc1ccc(-c2nnc(-c3cccc4ccccc34)o2)cc1`: the Potency is 1.84 µM (active).

For `O=C(CC(=O)c1ccccc1O)c1cccc(F)c1`, the Potency is 4.61 µM (active).

For the compound `Brc1cc(Cc2nnc(-c3ccccc3)o2)c(Br)s1`, the Potency was 8.2 µM (active).

Turning to `O=C(CSc1nccc(-c2cccs2)n1)Nc1ccc(F)c(Cl)c1`, the Potency was 20.6 µM (active).

For the compound `CC(=O)Nc1ccc2nc(NC(=O)c3ccco3)sc2c1`, the Potency was 4.11 µM (active).

`Cc1cc(=O)oc2c(C(=O)/C=C/c3ccccc3)c(O)ccc12`: the Potency is 2.59 µM (active).

Take `c1ccc(N=Nc2cn[nH]c2-c2ccco2)cc1`: the Potency was 9.2 µM (active).

As for `CC(/C=N/n1c(-c2ccncc2)n[nH]c1=S)=C\c1ccco1`, the Potency is 2.59 µM (active).

As to `Nc1ccc2c(Cl)cc(Cl)cc2c1`, the Potency is 2.31 µM (active).

As for `Cc1sc2ncnc(NCc3ccco3)c2c1C`, the Potency was 3.66 µM (active).

As for `COc1ccc(Cl)cc1-c1nc(-c2ccncc2)no1`, the Potency is 4.61 µM (active).

On to `CCn1c(SCC(=O)N/N=C/C=C\c2ccco2)nc2ccccc21`, for which the Potency is 1.84 µM (active).

As to `c1ccc(C2=Nn3c(nnc3-c3ccco3)SC2)cc1`, the Potency is 1.84 µM (active).

As to `COc1ccc(Cl)cc1NC(=O)c1cc(C)no1`, the Potency is 10.3 µM (active).

Turning to `c1cncc(-c2noc(-c3cccc4ccccc34)n2)c1`, the Potency is 1.16 µM (active).

For the compound `CC(C)c1ccc(NC(=O)c2cc(Br)ccc2Br)cc1`, the Potency is 5.8 µM (active).

On to `O=C(NCCc1ccccn1)c1c(-c2ccsc2)sc2ccccc12`, for which the Potency is 2.31 µM (active).

Consider `N/C(=N\OC(=O)c1ccco1)c1cccc(Br)c1`, for which the Potency was 20.6 µM (active).

With `Clc1ccc2nc(-c3ccco3)c(Cc3ccccc3)n2c1`, the Potency is 23.1 µM (active).

With `Cc1cc(=O)oc2cc(NC(=O)c3ccccc3Cl)ccc12`, the Potency is 2.91 µM (active).

For the compound `CCOC(=O)c1ccccc1N/C=C/C(=O)c1cccs1`, the Potency is 2.31 µM (active).

As for `COc1ccc(-c2cc3ccccc3c(=O)o2)cc1`, the Potency is 4.61 µM (active).

With `O=C(/C=C/c1ccco1)Nc1ccc(-c2nc3ccccc3[nH]2)cc1`, the Potency is 1.3 µM (active).

Take `Clc1nc(-c2ccccc2)cc(-c2ccccc2)n1`: the Potency was 4.11 µM (active).

With `Cc1ccc(NC(=O)CC2S/C(=N/N=C/c3ccco3)NC2=O)cc1Cl` (stereo unspecified), the Potency was 1.03 µM (active).

Regarding `Cc1c(C(=O)NCc2ccco2)oc2c(Cl)cccc12`, the Potency was 1.46 µM (active).

On to `Nc1nccc(-c2ccc(-n3cccc3)cc2)n1`, for which the Potency is 13 µM (active).

As to `O=C(/C=C/c1ccccc1[N+](=O)[O-])N1CCc2ccccc2C1`, the Potency is 20.6 µM (active).

In the case of `Cc1cc(C)n2nc(/C(C#N)=C/c3ccccn3)c(C#N)c2n1`, the Potency was 18.4 µM (active).

As for `O=C1COc2ccc(C(=O)COC(=O)/C=C/c3ccco3)cc2N1`, the Potency was 2.06 µM (active).

On to `O=[N+]([O-])c1cc(-c2nc(-c3ccccc3)no2)ccc1NCc1cccnc1`, for which the Potency is 2.31 µM (active).

Regarding `COC(=O)c1sccc1NC(=O)c1ccc(OC)c(OC)c1`, the Potency was 4.61 µM (active).

Regarding `CS(=O)(=O)Nc1ccc(C(=O)Nc2cccc([N+](=O)[O-])c2)cc1`, the Potency was 7.31 µM (active).

For the compound `S=C(NNc1ccc2ccccc2c1)NC1CCCCC1`, the Potency was 13 µM (active).

`O=C(Nc1nc2ccsc2c(=O)s1)c1ccco1`: the Potency is 1.3 µM (active).

On to `O=[N+]([O-])c1ccc(SCc2ccco2)cc1N1CCOCC1`, for which the Potency was 2.31 µM (active).

For the compound `Cn1c(=O)c(C(=O)NNC(=O)c2ccccc2F)c(O)c2ccccc21`, the Potency was 2.31 µM (active).

For the compound `CCSc1ncc(Cl)c(C(=O)Nc2ccccc2)n1`, the Potency is 4.61 µM (active).

Take `COc1cc(OC)cc(-c2nc3ccccc3s2)c1`: the Potency is 13 µM (active).

On to `Cc1cc(NC(=O)CC(C)(C)C)nc2c1c(=O)oc1ccccc12`, for which the Potency was 3.66 µM (active).

As for `COc1cc(-c2noc(-c3cccs3)n2)cc(OC)c1OC`, the Potency is 13 µM (active).

For the compound `CCc1cc2c(NCc3ccco3)ncnc2s1`, the Potency was 3.66 µM (active).

For `Cn1c(=O)n(CCc2ccccc2)c(=O)c2c1nc1n2CCN1Cc1ccco1`, the Potency was 2.31 µM (active).

Regarding `N#C/C(=C\c1cccc([N+](=O)[O-])c1)c1ccccn1`, the Potency is 4.61 µM (active).

As to `Cc1cc(=O)oc2c(C(=O)/C=C\c3cccs3)c(O)ccc12`, the Potency is 9.2 µM (active).

Consider `Cc1cc(C)n(-c2nc3ccccc3c(=O)n2OCc2ccc(F)cc2)n1`, for which the Potency was 1.84 µM (active).

For `COc1ccccc1NC(=O)/C=C\c1ccco1`, the Potency was 1.84 µM (active).

Turning to `O=C(Nc1ccccc1O)c1cccc(NC(=O)c2ccco2)c1`, the Potency was 4.11 µM (active).

On to `O=c1c2ccccc2oc2ccc(-c3ccc4cc[nH]c4c3)cc12`, for which the Potency was 3.66 µM (active).

As to `Nc1c(Cl)c(Cl)nc(C(=O)N/N=C/c2ccco2)c1Cl`, the Potency was 2.59 µM (active).

Turning to `Clc1cccc(Cl)c1/C=N\Nc1nccs1`, the Potency is 9.2 µM (active).

Regarding `O=C1CC(C(=O)Nc2ccc(Cl)c(Cl)c2)S/C(=N\N=C\c2ccco2)N1` (stereo unspecified), the Potency is 0.731 µM (active).

For the compound `CC(=O)c1cc2c(cc1NC(=O)c1ccco1)OCCO2`, the Potency was 3.66 µM (active).

On to `COCCn1c(C(F)(F)F)ccc(NC(=O)c2ccccc2)c1=O`, for which the Potency was 2.31 µM (active).

As to `CCN1CCN(c2sc(S(C)(=O)=O)nc2S(=O)(=O)c2ccc(Cl)cc2)CC1`, the Potency was 14.6 µM (active).

On to `O=C(Nc1ccccc1)c1nc[nH]c1C(=O)Nc1ccccc1F`, for which the “activation” value is 17.5%.

`S=c1[nH]nc(-c2ccccc2)n1/N=C/C=C/c1ccco1`: the “activation” value was 29.9%.

Turning to `Nc1nc(Nc2ccccc2F)nc(NCc2ccco2)c1[N+](=O)[O-]`, the Potency was 2.31 µM (active).

Regarding `O=C1CC(c2ccco2)CC(O)=C1C=Nc1cc(Cl)ccc1O` (stereo unspecified), the Potency was 4.61 µM (active).

On to `O=C(Nc1cc(-c2nc3ncccc3o2)ccc1Cl)c1ccco1`, for which the Potency was 3.66 µM (active).

Turning to `COC(=O)c1sccc1NC(=O)c1csc(C)c1`, the Potency was 4.61 µM (active).

For the compound `COc1ccc(OC)c(C(=O)Nc2c(O)ccc3ccccc23)c1`, the Potency is 5.8 µM (active).

Regarding `COc1ccc2c(c1)C1=NN(/C(C)=C/C(C)=O)C(c3cccc(F)c3)C1CC2` (stereo unspecified), the Potency is 5.8 µM (active).

In the case of `COc1ccc(N2CCCC2)c(NC(=O)c2ccc([N+](=O)[O-])o2)c1`, the Potency is 6.51 µM (active).

Take `O=C(COC(=O)c1cc2ccccc2cc1O)Nc1ccccc1F`: the Potency was 20.6 µM (active).

Take `Clc1nc2sccn2c1/C=N/n1cnc2ccccc21`: the Potency is 2.59 µM (active).

Consider `CCCN(C(=O)c1ccco1)c1nnc(-c2ccccc2C)s1`, for which the Potency was 8.2 µM (active).

`Cc1ccc(Cc2c(-c3ccco3)nc3c4ccccc4ccn23)cc1`: the Potency was 8.2 µM (active).

`O=C(Cn1ncc(Cl)c(Cl)c1=O)NC1CCS(=O)(=O)C1` (stereo unspecified): the Potency was 6.51 µM (active).

As to `O=C(COCc1cc(-c2ccc(F)cc2)on1)Nc1cc(Cl)ccc1O`, the Potency is 8.2 µM (active).

As for `O=C(N/N=C/C=C/c1ccco1)c1cnccn1`, the Potency was 9.2 µM (active).

As to `COc1ccc([N+](=O)[O-])cc1NC(=O)c1ccco1`, the Potency was 5.17 µM (active).

For the compound `O=C(N/N=C/C=C/c1ccco1)c1cccc([N+](=O)[O-])c1`, the Potency is 0.366 µM (active).

Consider `c1ccc(Cn2ncc3c(NCc4ccco4)ncnc32)cc1`, for which the Potency was 2.06 µM (active).

On to `O=C(/C=C/c1ccco1)NC(=S)Nc1nc(-c2ccc(Cl)cc2)cs1`, for which the “activation” value is 13.6%.

Turning to `Cc1cccc2c(=O)n(C(=O)c3ccccc3)c(N)nc12`, the Potency is 1.03 µM (active).

Regarding `Cc1csc2c(=O)sc(NC(=O)c3cccs3)nc12`, the Potency is 4.11 µM (active).

For `Cc1ccc(Sc2cnn(-c3ccccc3)c(=O)c2Cl)cc1`, the “activation” value was 4.01%.

In the case of `COc1cc(C=C2Cc3ccccc3C2=O)cc(OC)c1OC`, the Potency was 9.2 µM (active).

`CC(OC(=O)/C=C/c1ccc2ccccc2n1)C(=O)Nc1ccc(S(N)(=O)=O)cc1` (stereo unspecified): the Potency is 20.6 µM (active).

As for `O=C1c2cccc3cccc(c23)C(=O)N1Cc1ccco1`, the Potency was 5.17 µM (active).

For the compound `c1ccc(-c2nc3c4ccccc4ccn3c2Cc2ccsc2)cc1`, the Potency is 5.8 µM (active).

In the case of `Cc1ccc2c(N)c(C(=O)c3ccccc3)sc2n1`, the Potency is 14.6 µM (active).

As to `Cc1cc(C)c(-n2c(SCCS(=O)(=O)c3ccc(F)cc3)n[nH]c2=O)c(C)c1`, the Potency was 20.6 µM (active).

As to `COc1ccccc1NC(=O)c1cnc(SCC(=O)NCCc2ccccc2)n(C)c1=O`, the Potency is 3.66 µM (active).

Take `O=C(CN1CCCCC1)Nc1nnc(-c2ccccc2)s1`: the Potency is 5.8 µM (active).

As to `O=C(Nc1ncc2c(n1)CC(c1ccco1)CC2=O)c1ccc(Cl)cc1` (stereo unspecified), the Potency is 9.2 µM (active).

`O=C1C(=Cc2ccccc2[N+](=O)[O-])Cc2ccccc21`: the Potency was 4.61 µM (active).

For the compound `N#Cc1c(NC(=O)c2ccc([N+](=O)[O-])o2)sc2c1CCC2`, the Potency is 3.66 µM (active).

`Oc1ccc(CNc2ccccc2O)cc1`: the Potency is 16.4 µM (active).

The values above are taken from PubChem BioAssay AID651593 (National Center for Advancing Translational Sciences (NCATS), 2012).
